Compounds without any hit were thinned out: in the full panel of roughly 83,000, 20% have a hit.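 Interpretation: 100, growth as untreated; towards 0, rising growth inhibition; 0, no net growth; 0 to -100, cell death. Compounds scoring below 10 were considered active.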 Values without a mark were called inactive. The source made the active and inactive calls.
Columns and labels:
Experiment in all cases: NCI-60 one-dose screen, 48 h (100 = growth as untreated, 0 = no growth, -100 = all killed)
Conditions in all cases: 10 µM unless noted
DU-145 prostate = test system: DU-145 prostate
K-562 leukemia = test system: K-562 leukemia
MALME-3M melanoma = test system: MALME-3M melanoma
MDA-MB-231 breast = test system: MDA-MB-231 breast
SF-268 CNS = test system: SF-268 CNS
SF-295 CNS = test system: SF-295 CNS
SF-539 CNS = test system: SF-539 CNS
UACC-257 melanoma = test system: UACC-257 melanoma
M14 melanoma = test system: M14 melanoma
HCT-15 colon = test system: HCT-15 colon
HT29 colon = test system: HT29 colon
SNB-75 CNS = test system: SNB-75 CNS
SNB-19 CNS = test system: SNB-19 CNS
U251 CNS = test system: U251 CNS
PC-3 prostate = test system: PC-3 prostate
SK-MEL-5 melanoma = test system: SK-MEL-5 melanoma
UACC-62 melanoma = test system: UACC-62 melanoma
LOX IMVI melanoma = test system: LOX IMVI melanoma
SK-MEL-28 melanoma = test system: SK-MEL-28 melanoma

Structure (SMILES) | growth (DU-145 prostate) | growth (K-562 leukemia) | growth (MALME-3M melanoma) | growth (MDA-MB-231 breast) | growth (SF-268 CNS) | growth (SF-295 CNS) | growth (SF-539 CNS) | growth (UACC-257 melanoma) | growth (M14 melanoma) | growth (HCT-15 colon) | growth (HT29 colon) | growth (SNB-75 CNS) | growth (SNB-19 CNS) | growth (U251 CNS) | growth (PC-3 prostate) | growth (SK-MEL-5 melanoma) | growth (UACC-62 melanoma) | growth (LOX IMVI melanoma) | growth (SK-MEL-28 melanoma)
COc1cc(C2CC(c3cccc(Nc4ccncc4)c3)=NN2c2ccccc2)cc(OC)c1OC (centres undefined) | 45.4% | 0.38% (active) | -77.7% (active) | 63.4% | 64.7% | 58.6% | 76.9% | -13.8% (active) | 58.9% | 28.2% | 1.04% (active) | 44.2% | 68.1% | 19.7% | 30.2% | -52.5% (active) | 96.2% | 33.8% | 5.22% (active)
CN1CCN(c2ccc3nc(-c4cc(C(C)(C)C)c(O)c(C(C)(C)C)c4)[nH]c3c2)CC1 | 77.6% | -11.3% (active) | -91.6% (active) | 38.6% | 72.7% | 93.7% | 64.4% | -53.2% (active) | 11% | -35.3% (active) | 6.14% (active) | 58.8% | 73.6% | 16.5% | 58.7% | 74.9% | 63.5% | -37.3% (active) | 57%
Clc1ccc(N2N=C(c3cccc(Nc4ccncc4)c3)CC2c2ccc3c(c2)OCO3)cc1 (centres undefined) | 41.9% | 5.23% (active) | 25.5% | 37.8% | 63.1% | 39% | 81.9% | 86% | -52.4% (active) | -21.1% (active) | 3.63% (active) | 55.9% | 80.6% | 5.93% (active) | 31.3% | 30.9% | 90.8% | -74.4% (active) | -12.5% (active)
CN(C)C(=O)OCc1nc2c(N3CCOCC3)nc(-c3ccccc3)nc2n1C | -74.4% (active) | 5.32% (active) | -92.8% (active) | -86.5% (active) | -59.9% (active) | 29.9% | -98.3% (active) | -65.4% (active) | -54.5% (active) | -38.6% (active) | -53.7% (active) | -87.2% (active) | 13.9% | -57.2% (active) | -65.2% (active) | -95.7% (active) | -92% (active) | -84.7% (active) | -95.4% (active)
Cc1ccc(C2CC(c3cccc(Nc4ccncc4)c3)=NN2c2ccccc2)cc1 (centres undefined) | -72.2% (active) | -15.6% (active) | -92.8% (active) | -87.9% (active) | -73.1% (active) | -91.3% (active) | -96.9% (active) | -55.7% (active) | -49.8% (active) | -82.6% (active) | -42% (active) | -95.6% (active) | -76.8% (active) | -54.1% (active) | -66.7% (active) | -94.1% (active) | -94.9% (active) | -100% (active) | -98.9% (active)
COc1ccc(-c2nc(SC(C)C)nc(NNC(N)=O)c2C#N)cc1 | 94.2% | 25.7% | 81.2% | 78.8% | 84.9% | 88.7% | 85.1% | 99.8% | 99.6% | 58.6% | 106% | 59.1% | 89% | 93.5% | 75.9% | 89.1% | 85.8% | 76.7% | 93%

Reference: PubChem BioAssay (NCI)
